In all, about 360,000 compounds went through this assay and about 1,100 (0.31%) were called active. The sample holds actives, similar compounds and a random draw of the others, so the mix is not that of the screen. Rule as the data show it: active = activity change above about 30% (passing the limit was not always enough); inactive = the rest.
These compounds were tested against Hepatocyte nuclear factor 4-alpha (Homo sapiens) (UniProt P41235) (assay: HNF4-alpha DNA association modulation – biochemical, fluorescence polarization, FITC-DNA, primary screen (AID 1224865)). Details: HNF4a-FITC DNA binding, 1 h, at 10 µM, stronger effect = higher value.
Chain of Hepatocyte nuclear factor 4-alpha (Homo sapiens) (P41235 whole entry, looked up): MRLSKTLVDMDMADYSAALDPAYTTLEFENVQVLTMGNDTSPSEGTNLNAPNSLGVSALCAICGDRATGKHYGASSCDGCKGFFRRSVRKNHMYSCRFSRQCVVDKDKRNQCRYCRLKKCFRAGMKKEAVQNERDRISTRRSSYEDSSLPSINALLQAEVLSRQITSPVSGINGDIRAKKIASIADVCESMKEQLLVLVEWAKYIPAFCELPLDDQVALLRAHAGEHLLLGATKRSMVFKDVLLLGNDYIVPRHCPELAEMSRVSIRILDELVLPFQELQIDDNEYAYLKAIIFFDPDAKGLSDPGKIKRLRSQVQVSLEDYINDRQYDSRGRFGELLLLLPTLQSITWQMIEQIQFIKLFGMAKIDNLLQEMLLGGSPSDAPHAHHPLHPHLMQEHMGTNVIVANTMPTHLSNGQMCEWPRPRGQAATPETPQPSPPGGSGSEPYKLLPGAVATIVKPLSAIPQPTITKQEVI
With `O=C(CCN1CCCCC1)NCC(=O)Nc1ccc(Br)cc1C(=O)c1ccccc1` the activity change was 53% (active).
In the case of `COc1ccccc1N=Nc1c(O)[nH]c(=S)[nH]c1=O`, the activity change is reported as 68.8% (active).
For `CCN(CC)c1ccc([N+](=O)[O-])c2cccnc12`, the activity change was 4.4% (inactive).
`O=C(CN1CCCCC1)Nc1ccc(Br)cc1C(=O)c1ccccc1Cl` was tested, and the activity change was -1.1% (inactive).
For `CN1CCN(C(=S)SCC(=O)Nc2ccc(Cl)cc2C(=O)c2ccccc2)CC1`, the activity change was -2.35% (inactive).
For `C=Cn1ccnc1P(=S)(c1cc(N(CC)CC)ns1)c1nccn1C=C`, the activity change was -0.17% (inactive).
For `COc1ccc(-c2nn(CCC#N)cc2C(=O)Nc2ccc(C(C)=O)cc2)cc1`, the activity change was 2.38% (inactive).
With `CC1CC=CCC12C(=O)NC(=S)NC2=O` (stereo not given) the activity change was -0.2% (inactive).
In the case of `CCOCCc1c(O)[nH]c(=S)[nH]c1=O`, the activity change is reported as -0.41% (inactive).
For `O=C1N=c2ccccc2=C/C1=C\c1c(O)[nH]c(=S)[nH]c1=O`, the activity change was 4.26% (inactive).

Reference: PubChem BioAssay AID1224865 (Sanford-Burnham Center for Chemical Genomics, 2016)
